In the assay the target is PADI4, Q9UM07. As to the kind of experiment: log2 enrichment score relative to parent PADI4_3 peptide (binding to PADI4); higher = tighter binding than parent. The note with it: CaCl2: 10 mM. The method, then: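 Deep mutational scan of the cyclic peptide PADI4_3 (ClAc-D-Tyr1 initiator, thioether-cyclised to Cys12, C-terminal Gly plus HA tag, mRNA-displayed). Positions 2-11 were each randomised by NNK codons; Met was reprogrammed as N-methyl-alanine (MeA). One round of equilibrium panning against bead-immobilised human PADI4 (100 nM, 10 mM CaCl2, RT). Log2 enrichment (bound/input frequency) relative to the parent sequence (0 = parent), mean of three independent selections.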
Sequence of PADI4, Q9UM07 (Q9UM07 whole entry): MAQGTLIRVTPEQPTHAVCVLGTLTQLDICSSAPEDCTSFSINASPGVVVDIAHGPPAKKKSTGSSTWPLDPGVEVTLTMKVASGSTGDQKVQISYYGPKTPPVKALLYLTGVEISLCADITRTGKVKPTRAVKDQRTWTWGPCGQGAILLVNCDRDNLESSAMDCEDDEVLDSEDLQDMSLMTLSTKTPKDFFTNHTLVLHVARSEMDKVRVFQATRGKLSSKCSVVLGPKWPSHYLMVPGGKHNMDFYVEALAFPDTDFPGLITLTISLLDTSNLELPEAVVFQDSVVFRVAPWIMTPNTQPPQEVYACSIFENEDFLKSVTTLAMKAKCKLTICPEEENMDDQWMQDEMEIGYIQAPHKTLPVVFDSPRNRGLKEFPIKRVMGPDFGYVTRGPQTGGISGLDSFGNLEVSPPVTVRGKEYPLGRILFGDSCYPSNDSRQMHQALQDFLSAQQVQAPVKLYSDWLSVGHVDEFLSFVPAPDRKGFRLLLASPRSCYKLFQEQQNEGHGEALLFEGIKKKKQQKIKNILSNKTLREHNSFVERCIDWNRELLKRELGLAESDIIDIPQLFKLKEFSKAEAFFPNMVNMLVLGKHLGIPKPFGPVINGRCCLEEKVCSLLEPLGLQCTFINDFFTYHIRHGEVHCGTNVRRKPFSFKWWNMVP

Turning to YRDHHYRYPKYCG [PADI4_3_H8Y H8Y], the log2 enrichment score is -3.56.

For the molecule YRFHHYRHPKYCG [PADI4_3_D3F D3F], the log2 enrichment score was -4.36. On to YRDHHYRPPKYCG [PADI4_3_H8P H8P], for which the log2 enrichment score was -4.28.

For YRDHHVRHPKYCG [PADI4_3_Y6V Y6V], the log2 enrichment score is -2.3. The same measure for YRDHVYRHPKYCG [PADI4_3_H5V H5V]: -3; for YRDHHYRHYKYCG [PADI4_3_P9Y P9Y]: -2. The same measure for YRDHWYRHPKYCG [PADI4_3_H5W H5W]: -4.12; for YRVHHYRHPKYCG [PADI4_3_D3V D3V]: -3.7; for YRDHPYRHPKYCG [PADI4_3_H5P H5P]: -3.95. The same measure for YRDVHYRHPKYCG [PADI4_3_H4V H4V]: -2.6; for YRDHHYRHPVYCG [PADI4_3_K10V K10V]: 2.58; for YRDPHYRHPKYCG [PADI4_3_H4P H4P]: -2.66. For YWDHHYRHPKYCG [PADI4_3_R2W R2W], the log2 enrichment score is -2.67.

With YRDHHYFHPKYCG [PADI4_3_R7F R7F], the log2 enrichment score is -0.962. The same measure for YRDHHHRHPKYCG [PADI4_3_Y6H Y6H]: 0.321.

In the case of YRDHHYRHPKYCG [PADI4_3_H5H H5H], the log2 enrichment score was 0. Take YRDHFYRHPKYCG [PADI4_3_H5F H5F]: the log2 enrichment score was -4.31. The value for YRDHHYVHPKYCG [PADI4_3_R7V R7V] was -1.6.

For YRDHHYWHPKYCG [PADI4_3_R7W R7W], the log2 enrichment score stood at 1.07. The value for YRDHHYRHHKYCG [PADI4_3_P9H P9H] was -2.06; that for YRDHHYRHVKYCG [PADI4_3_P9V P9V] was -1.8. In the case of YRDHHYRHWKYCG [PADI4_3_P9W P9W], the log2 enrichment score was -2.

For YRDHHYRHPYYCG [PADI4_3_K10Y K10Y], the log2 enrichment score was -0.51. The same measure for YRDHHYRHPHYCG [PADI4_3_K10H K10H]: -1. Turning to YYDHHYRHPKYCG [PADI4_3_R2Y R2Y], the log2 enrichment score was -2.62. The value for YRDHHYRHPPYCG [PADI4_3_K10P K10P] was -3.67; that for YRYHHYRHPKYCG [PADI4_3_D3Y D3Y] was -3.73; that for YRDHHYPHPKYCG [PADI4_3_R7P R7P] was -4.46. The same measure for YRDHHYRHPKYCG [PADI4_3_P9P P9P]: 0. Take YRDHHYRFPKYCG [PADI4_3_H8F H8F]: the log2 enrichment score was -3.69. As for YPDHHYRHPKYCG [PADI4_3_R2P R2P], the log2 enrichment score was -2.67.

Take YRDHHYRHPKWCG [PADI4_3_Y11W Y11W]: the log2 enrichment score was -2.51. As to YRDWHYRHPKYCG [PADI4_3_H4W H4W], the log2 enrichment score was -3.44.

Take YRDHHPRHPKYCG [PADI4_3_Y6P Y6P]: the log2 enrichment score is -2.49. The same measure for YRDHHYHHPKYCG [PADI4_3_R7H R7H]: -1.29. The same measure for YRDHHYYHPKYCG [PADI4_3_R7Y R7Y]: -0.78.

For YRDHHFRHPKYCG [PADI4_3_Y6F Y6F], the log2 enrichment score was -0.749.

With YRDHHYRHPKVCG [PADI4_3_Y11V Y11V], the log2 enrichment score is -4.2. The same measure for YRDHYYRHPKYCG [PADI4_3_H5Y H5Y]: -4.14.

Consider YRPHHYRHPKYCG [PADI4_3_D3P D3P], for which the log2 enrichment score is -2.96. The value for YRDHHYRHPFYCG [PADI4_3_K10F K10F] was -0.468; that for YRDHHYRVPKYCG [PADI4_3_H8V H8V] was -3.3; that for YRDHHYRHPWYCG [PADI4_3_K10W K10W] was -0.93. The same measure for YRDHHYRHPKYCG [PADI4_3_H8H H8H]: 0; for YRDLHYRHPKYCG [PADI4_3_H4L H4L]: -1.52; for YRDHHYRHPKYCG [PADI4_3_Y11Y Y11Y]: 0. The value for YRDHHYRHPKYCG [PADI4_3_Y6Y Y6Y] was 0; that for YRDHHYRHPKHCG [PADI4_3_Y11H Y11H] was -2.81.

For the molecule YRDHHYRHPKFCG [PADI4_3_Y11F Y11F], the log2 enrichment score is -2.66.

YRDYHYRHPKYCG [PADI4_3_H4Y H4Y]: the log2 enrichment score was -3.97.

Take YRDHHWRHPKYCG [PADI4_3_Y6W Y6W]: the log2 enrichment score was -2.2. Take YFDHHYRHPKYCG [PADI4_3_R2F R2F]: the log2 enrichment score is -2.57. The same measure for YRDHHYRWPKYCG [PADI4_3_H8W H8W]: -3.81; for YVDHHYRHPKYCG [PADI4_3_R2V R2V]: -1.2. As to YHDHHYRHPKYCG [PADI4_3_R2H R2H], the log2 enrichment score was -2.21. The same measure for YRDFHYRHPKYCG [PADI4_3_H4F H4F]: -3.79; for YRDHHYRHFKYCG [PADI4_3_P9F P9F]: -2.05. The same measure for YRWHHYRHPKYCG [PADI4_3_D3W D3W]: -3.57. Take YRDHHYRHPKPCG [PADI4_3_Y11P Y11P]: the log2 enrichment score is -4.34.
